Experimental findings from PubChem BioAssay (NCATS) are described below.

SMILES strings stand for the structures. Records with an inconclusive call do not appear. A number with no mark means an inactive call. Activity calls are given as the source filed them. Calls follow the shape of the dose curve; as a rule, active = well fitted curve in the direction sought with a large enough effect; inconclusive = small, poorly fitted or top-dose-only effect, or another doubt; inactive = no such curve, though single readings can be large; an effect the other way counts as inactive or inconclusive.

Experiment [1] is described as follows: Primary qHTS for inhibitors of nuclear receptor binding SET domain protein 2 (NSD2) in an isogenic RCH-ACV NSD2 p.E1099K mutant (9B) (AID 1645876). (qHTS replaces the single test concentration by a dilution series.)
Experiment [2] can be described thus: Primary qHTS for inhibitors of nuclear receptor binding SET domain protein 2 (NSD2) in an RCH-ACV wild type WT cells (2C) (AID 1645877).
% is scaled to controls: 0 for no effect and ±100 for the full control effect.
Also: nearly all actives have a fitted effect of over 70% in size.

On to `COc1cc([C@H]2OC[C@@H]3[C@@H](c4ccc(O[C@@H]5O[C@H](CO)[C@@H](O)[C@H](O)[C@H]5O)c(OC)c4)OC[C@]23O)ccc1O`, for which the Potency entry in experiment [1] and in experiment [2] was “inactive” each time.
On to `C[C@H]1[C@H](C)CC[C@]2(C(=O)O)CC[C@]3(C(=O)O)C(=CCC4[C@@]5(C)CC[C@H](O[C@@H]6O[C@H](C)[C@@H](O)[C@H](O)[C@H]6O)C(C)(C)C5CC[C@]43C)[C@H]12` (some centres undefined), for which the Potency entry in experiment [1] and in experiment [2] was “inactive” in each case.
Take `CC(=O)O[C@@H]1[C@H](O[C@@H]2OC[C@](O)(CO)[C@H]2O)[C@@H](O[C@@H]2O[C@@H](C)[C@H](O)[C@@H](O)[C@H]2O)[C@H](OC(=O)[C@]23CCC(C)(C)C[C@H]2C2=CCC4[C@@]5(C)C[C@H](O)[C@H](O[C@@H]6O[C@H](C(=O)O)[C@@H](O)[C@H](O)[C@H]6O)[C@@](C)(C(=O)O)C5CC[C@@]4(C)[C@]2(C)CC3)O[C@@H]1C` (some centres undefined): the activity change, negative = viability loss in experiment [1] was -7.7% [at 9.23 µM]. Also, the activity change, negative = cell killing in experiment [2] was -8.29% [at 9.23 µM].
As to `NC(=O)[C@H]1CCCCc2c1[nH]c1ccc(Cl)cc21`, the Potency result in experiment [1] and in experiment [2] was “inactive” in each case.
For `N#CCc1ccc(O)cc1O[C@@H]1O[C@H](CO)[C@@H](O)[C@H](O)[C@H]1O`, the Potency entry in experiment [1] and in experiment [2] was “inactive” throughout.
Consider `CC[C@H]1OC(=O)[C@H](C)[C@@H](OC2C[C@@](C)(OC)[C@@H](O)[C@H](C)O2)[C@H](C)[C@@H](OC2O[C@H](C)C[C@H](NC)[C@H]2O)[C@](C)(O)C[C@@H](C)CN(C)[C@H](C)[C@@H](O)[C@]1(C)O` (some centres undefined), for which the Potency entry in experiment [1] and in experiment [2] was “inactive” throughout.
`C=C1CC[C@H]2[C@@](C)(CCC[C@@]2(C)C(=O)O)[C@@H]1CCC(C)CCO` (some centres undefined): the Potency entry in experiment [1] and in experiment [2] was “inactive” throughout.
